Bioassay records as filed in PubChem BioAssay.
In the library only some 15% were active in any assay of this set; here they are far more common.
TDP1 cell CPT: growth inhibition of DT40 Tdp1-/-;hTDP1 cells with camptothecin (screen for TDP1 inhibitors); chicken DT40 Tdp1-/-;hTDP1 cells + 20 nM CPT, ATP luminescence, 48 h; Potency, µM (top dose mostly 46.2 µM), inactives show top-dose activity change, negative = growth inhibition, usual class: inhibitors; 420,000 compounds, 12% hits; AID 686979; note: nearly all actives have a fitted effect of over 55% in size
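Chicken DT40 Tdp1-/- cells stably complemented with human TDP1 were seeded at 400 cells/well in medium containing 20 nM camptothecin, exposed to pin-transferred compounds, and grown at 37 °C for at least 48 hr. Viability was read as ATP luminescence.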
12-LOX inh: blocks human arachidonate 12S-lipoxygenase. 580,000 compounds, 1.1% hits. Potency, µM (titrated, usually from 108 µM), for the others: top-dose activity change, negative = inhibition, hits mostly inhibitors. AID 1671190. purified 12hLO, xylenol orange hydroperoxide absorbance
Target sequence (P18054 whole entry, looked up): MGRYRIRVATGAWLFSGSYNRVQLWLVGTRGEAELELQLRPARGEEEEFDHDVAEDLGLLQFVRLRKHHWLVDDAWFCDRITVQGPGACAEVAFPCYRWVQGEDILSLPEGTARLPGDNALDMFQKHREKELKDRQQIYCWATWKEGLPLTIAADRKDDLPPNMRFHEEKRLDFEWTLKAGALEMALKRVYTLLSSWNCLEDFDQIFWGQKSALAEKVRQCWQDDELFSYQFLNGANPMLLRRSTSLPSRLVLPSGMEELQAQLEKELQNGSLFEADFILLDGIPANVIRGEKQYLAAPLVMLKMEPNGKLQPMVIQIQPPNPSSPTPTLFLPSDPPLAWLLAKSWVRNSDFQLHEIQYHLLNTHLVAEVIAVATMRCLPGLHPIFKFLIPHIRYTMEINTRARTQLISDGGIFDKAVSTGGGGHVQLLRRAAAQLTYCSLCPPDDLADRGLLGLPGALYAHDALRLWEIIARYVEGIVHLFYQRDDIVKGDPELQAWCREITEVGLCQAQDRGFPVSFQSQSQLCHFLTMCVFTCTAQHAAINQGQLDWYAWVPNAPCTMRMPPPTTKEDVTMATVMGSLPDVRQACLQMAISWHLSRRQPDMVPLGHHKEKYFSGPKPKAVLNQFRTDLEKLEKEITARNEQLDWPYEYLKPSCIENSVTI
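Hydroperoxide product was detected by ferrous iron/xylenol orange as the 573 to 405 nm absorbance ratio. Arachidonic acid at 40 uM (final) was turned over for 30 min at room temperature by 150 nM human 12hLO, pH 7.0 Hepes buffer, after 15 min compound preincubation.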
Gal4-VP16 FLuc: inhibits Gal4-VP16 luciferase reporter, ROR gamma counter-screen | Drosophila S2 Gal4-VP16 UAS-luciferase, luminescence, 20 h | Potency, µM (titrated, usually from 53.6 µM), for inactives: at the top dose activity, negative = inhibition, most hits filed as inhibitors | 310,000 compounds, 3.5% hits;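 note: Gal4-VP16 expression switched on by copper sulfate through the metallothionein promoter; nearly all actives have a fitted effect of over 50% in size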
ELG1 DNA repair: inhibitors of ELG1-dependent DNA repair in HEK293T cells; 330,000 compounds, 2.3% hits; Potency, µM (titrated, usually from 46.1 µM), for the others: at the highest dose activity change, negative = inhibition, hits mostly inhibitors; HEK293T ELG1-luciferase reporter, luminescence, 16 h; DNA damage induced by 5-fluorouridine; AID 504467; note: nearly all actives have a fitted effect of over 55% in size
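DMSO vehicle served as the neutral condition. Each well held 2,000 cells given 5-fluorouridine plus compound; after 16 hr at 37 °C/5% CO2, ONE-Glo was added and luciferase measured 30 min later.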
RORgamma inh: blocks mouse ROR gamma transcriptional activity; Potency, µM (doses to about 53.6 µM), for the others: top-dose activity change, negative = inhibition, most hits filed as inhibitors; 310,000 compounds, 5.4% hits; Drosophila S2 Gal4-RORgamma UAS-luciferase reporter, 20 h; P51450; note: nearly all actives have a fitted effect of over 60% in size
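Drosophila S2 cells stably expressing Gal4-DBD/mouse RORγ fusion under metallothionein promoter plus UAS-luciferase; compound 1 h, then 700 uM CuSO4 induction for 20 h at ambient temperature; inhibition read as reduced luminescence.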
TDP1 cell noCPT: qHTS for Inhibitors of human tyrosyl-DNA phosphodiesterase 1 (TDP1): qHTS in cells in absence of CPT | DT40 Tdp1-/- hTDP1 cells, no CPT, ATP luminescence, 48 h | Potency, µM (series often up to 46.2 µM), inactives show top-dose activity change, negative = growth inhibition, hits mostly inhibitors | 420,000 compounds, 15% hits | AID 686978, 2013; note: nearly all actives have a fitted effect of over 55% in size
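Stably hTDP1-transfected Tdp1-null chicken DT40 cells were treated with library compounds minus camptothecin and grown for at least 48 hr at 37 °C, after which cellular ATP was quantified by luminescence.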
* = called active by the depositor; [ ] = another dose, or the depositor's remark. Calls come from the whole dose curve; as a rule, active = well fitted curve in the direction sought with a large enough effect; inconclusive = small, poorly fitted or top-dose-only effect, or another doubt; inactive = no such curve, though single readings can be large; an effect the other way counts as inactive or inconclusive. % is set by controls: 0 for no effect and ±100 for the full control effect; potency is the fitted concentration of half-maximal effect.

For Cc1nc2cc(NC(=O)COc3cc(C(C)C)ccc3C)ccc2o1 the results were 12-LOX inh -4%.
`O=C(NCCC1=CCCCC1)C1CCN(C(=O)c2ncn3c2COC(c2ccccc2)C3)CC1` (centres undefined) gave 12-LOX inh 53%.
`COCc1nc2ccccc2n1CCc1ccccc1` gave TDP1 cell CPT -22%, 12-LOX inh 0%, Gal4-VP16 FLuc inconclusive, ELG1 DNA repair inconclusive, RORgamma inh 11µM* and TDP1 cell noCPT inconclusive.
Screening C/C(=N\Nc1ncnc2sc(C)c(C)c12)c1ccccn1 returned TDP1 cell CPT 0.1µM*, 12-LOX inh inconclusive, Gal4-VP16 FLuc 0.79µM*, ELG1 DNA repair inconclusive, RORgamma inh 0.4µM* and TDP1 cell noCPT 0.015µM*.
O=C(O)c1ccc(N2CCOCC2)cc1 was read as 12-LOX inh -15%.
For CCn1cc(C#N)c(=O)n(Cc2nc(-c3ccccc3Cl)no2)c1=O the results were 12-LOX inh -5%.
For COc1cc(OC)c(NC(=O)CCc2nc(-c3ccc(C)cc3)no2)cc1Cl the results were TDP1 cell CPT 18µM*, 12-LOX inh 0%, Gal4-VP16 FLuc -29%, ELG1 DNA repair -3%, RORgamma inh inconclusive and TDP1 cell noCPT 23µM*.
For Cc1ncc(CO)c(/C=N/NC(=S)Nc2ccc(C(C)C)cc2)c1O the results were TDP1 cell CPT 15µM*, 12-LOX inh 0%, Gal4-VP16 FLuc -7%, ELG1 DNA repair inconclusive, RORgamma inh 0% and TDP1 cell noCPT 21µM*.
For N#CC(C#N)=C1c2cc(S(N)(=O)=O)ccc2-c2ccc(S(N)(=O)=O)cc21 the results were TDP1 cell CPT 16µM*, 12-LOX inh -23%, Gal4-VP16 FLuc 4%, ELG1 DNA repair 2%, RORgamma inh 3% and TDP1 cell noCPT 21µM*.
Screening COc1cccc(-c2cnc3[nH]cc(CC(N)=O)c3c2)c1 returned 12-LOX inh 11%[176 µM].
For COc1ccc(-c2ccnc3nc(-c4cccs4)nn23)c(F)c1 the results were 12-LOX inh 23%.
`Cc1ccc(CN(CCc2ccccc2)C(=O)c2ccc(C#N)cc2)s1` gave 12-LOX inh -3%.
`COc1ccc(-c2cc(=O)n(CCC#N)[nH]2)cc1` gave TDP1 cell CPT inconclusive, 12-LOX inh 0%, Gal4-VP16 FLuc -7%, ELG1 DNA repair 18%, RORgamma inh -2% and TDP1 cell noCPT 23µM*.
Screening Cc1ccc(NC(=S)NCCSc2ccc(Cl)cc2)c(C)c1 returned TDP1 cell CPT inconclusive, 12-LOX inh inconclusive, Gal4-VP16 FLuc 1µM*, ELG1 DNA repair -14%, RORgamma inh 0.79µM* and TDP1 cell noCPT inconclusive.
O=C1CC(c2noc(-c3ccc4c(c3)OCO4)n2)CN1c1ccc(Cl)cc1 (centres undefined) was read as 12-LOX inh -3%.
For CCc1cc(NCCNC(=O)c2ccccc2Cl)n2nccc2n1 the results were 12-LOX inh 31%.
Screening Cc1cc(C(=O)CSc2nc3ccccc3c(=O)n2C)c(C)n1Cc1ccc2c(c1)OCO2 returned TDP1 cell CPT 5.8µM*, 12-LOX inh inconclusive, Gal4-VP16 FLuc -17%, ELG1 DNA repair inconclusive, RORgamma inh 20% and TDP1 cell noCPT 6.5µM*.
Screening O=C(NCc1ccccc1Cl)c1ccc(Cn2c(SCc3ccccc3)nc3cccnc32)cc1 returned TDP1 cell CPT inconclusive, 12-LOX inh -9% and TDP1 cell noCPT inconclusive.
`Cc1cc(C(=O)CSc2nnc(N)s2)c(C)n1Cc1cccs1` gave TDP1 cell CPT inconclusive, 12-LOX inh 18%, Gal4-VP16 FLuc 11µM*, ELG1 DNA repair inconclusive, RORgamma inh 8.9µM* and TDP1 cell noCPT inconclusive.
Screening CCOC(=O)c1cc(CC)sc1NC(=O)c1ccc(N2CCOCC2)c([N+](=O)[O-])c1 returned TDP1 cell CPT 0%, 12-LOX inh 1%, Gal4-VP16 FLuc -16%, ELG1 DNA repair 3%, RORgamma inh 8% and TDP1 cell noCPT -14%.
`CCOC(=O)N1CCc2c(sc3ncn(C)c(=O)c23)C1` gave TDP1 cell CPT 10%, 12-LOX inh 16%, Gal4-VP16 FLuc 0%, ELG1 DNA repair 19%, RORgamma inh -14% and TDP1 cell noCPT -16%.
`COc1ccc(C(=O)NNC(=S)NC(=O)c2cccs2)cc1` gave TDP1 cell CPT 15µM*, 12-LOX inh inconclusive, Gal4-VP16 FLuc -29%, ELG1 DNA repair -23%, RORgamma inh inconclusive and TDP1 cell noCPT inconclusive.
For CCC(C(=O)NC1CCCC1)N(C(=O)Cn1nnc(-c2ccc(OC)c(OC)c2)n1)c1cccc(O)c1 (centres undefined) the results were TDP1 cell CPT -14%, 12-LOX inh -5%, Gal4-VP16 FLuc 5%, ELG1 DNA repair -8%, RORgamma inh -13% and TDP1 cell noCPT -21%.
For CC1(C)C2CC=C(/C=N/NC(=S)NCCc3ccccc3)C1C2 (centres undefined) the results were TDP1 cell CPT inconclusive, 12-LOX inh 45µM*, Gal4-VP16 FLuc 7.1µM*, ELG1 DNA repair inconclusive, RORgamma inh 2µM* and TDP1 cell noCPT inconclusive.
`Cc1ccc(-n2nnnc2SCC(=O)Nc2ccccc2-c2ccccc2)cc1C` gave TDP1 cell CPT inconclusive, 12-LOX inh -17%, Gal4-VP16 FLuc -9%, ELG1 DNA repair inconclusive, RORgamma inh 3% and TDP1 cell noCPT inconclusive.
`Cc1ccccc1-c1cc(C(=O)NC(C)C)c2ccccc2n1` gave 12-LOX inh -25%.
For COc1cccc(-c2ncc3c(n2)OCCN(c2ccccc2)C3=O)c1 the results were 12-LOX inh 7%[176 µM].
COc1ccc2nc(N3C(=O)/C(=C/c4ccccc4)NC3=S)sc2c1 was read as TDP1 cell CPT inconclusive, 12-LOX inh -20%, Gal4-VP16 FLuc 1.4µM*, ELG1 DNA repair 3%, RORgamma inh 1.4µM* and TDP1 cell noCPT inconclusive.
